PubChem BioAssay (NCI)
About 79,000 compounds went through this panel and 15% of them were active in at least one assay; those are over-represented in the sample as a whole. Active and inactive are the calls of the source. Cut-off read from the data, not from the text of the source: active = growth inhibition above about 70%; inactive = the rest.

Key:
[1] = NCI Yeast Anticancer Drug Screen. Data for the rad50 strain (AID 155);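 note: 0% = growth of vehicle-only cultures of the same strain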; conditions: S. cerevisiae rad50 strain growth inhibition, hits give high values
Method in brief: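 DNA repair mutant yeast, compound exposure, growth read-out; inhibition is taken relative to vehicle.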

[2] = NCI Yeast Anticancer Drug Screen. Data for the mec2-1 strain (AID 157); conditions: S. cerevisiae mec2-1 strain, hits give high values
Method in brief: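 Yeast mec2-1 mutant treated with compound. Readout: growth inhibition vs vehicle controls.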

[3] = NCI Yeast Anticancer Drug Screen. Data for the sgs1 mgt1 strain (AID 161);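 note: 0% = growth of cultures given vehicle only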; conditions: S. cerevisiae sgs1 mgt1 strain, hits give high values
Method in brief: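 Inhibition of yeast growth, normalised to vehicle-treated controls, is reported for a strain bearing genetic alterations in DNA damage repair.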

[4] = NCI Yeast Anticancer Drug Screen. Data for the cln2 rad14 strain (AID 165);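 note: 0% = growth equal to vehicle treated cultures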; conditions: S. cerevisiae cln2 rad14 strain, hits give high values
Method in brief: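 cln2 rad14 yeast strain; compound exposure; growth inhibition read vs vehicle controls.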

[5] = NCI Yeast Anticancer Drug Screen. Data for the bub3 strain (AID 167); conditions: S. cerevisiae bub3 mutant strain, hits give high values
Method in brief: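 In this screen, a yeast mutant lacking normal mitotic checkpoint function is challenged with compound. Relative growth versus vehicle gives the inhibition value.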

[6] = NCI Yeast Anticancer Drug Screen. Data for the mlh1 rad18 strain (AID 175); conditions: S. cerevisiae mlh1 rad18 strain growth inhibition, hits give high values
Method in brief: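 Yeast w/ defined DNA-repair lesions; compound exposure; growth vs vehicle controls → % inhibition.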

[7] = at 5.0 µM (retest, dose inferred, filed as 0.5)
[8] = at 50.0 µM (retest, dose inferred, filed as 5.0)

Measured: growth inhibition

O=C1c2c(Br)sc(Br)c2[C@@H](NC(=O)C(F)(F)F)C1Br (stereo not given in full)
active: [1]; [8] 99% | [1]; at 50.0 µM 89.3% | [2]; [8] 97% | [2]; at 50.0 µM 81.2% | [3]; [8] 99% | [3]; at 50.0 µM 97% | [4]; [8] 93% | [5]; [8] 94% | [5]; at 50.0 µM 80% | [6]; [8] 99% | [6]; at 50.0 µM 91.8%
inactive: [1]; [7] 8% | [2]; [7] 3% | [3]; [7] 19% | [4]; [7] -1% | [4]; at 50.0 µM 28.1% | [5]; [7] -3% | [6]; [7] 17%

O=C1c2ccccc2SCC12OC2c1ccc(Cl)cc1 (stereo not given)
active: [1]; [8] 85% | [1]; at 50.0 µM 95% | [2]; [8] 88% | [2]; at 50.0 µM 93.5% | [3]; [8] 92% | [3]; at 50.0 µM 95.5% | [4]; [8] 87% | [4]; at 50.0 µM 92% | [5]; [8] 91% | [5]; at 50.0 µM 94.9% | [6]; [8] 91% | [6]; at 50.0 µM 95.1%
inactive: [1]; [7] 9% | [2]; [7] 4% | [3]; [7] 16% | [4]; [7] 1% | [5]; [7] 21% | [6]; [7] 12%

[O-][n+]1c2c(cc3ccccc31)Cc1ccccc1-2
inactive: [1]; [7] 2% | [1]; [8] 31% | [1]; at 50.0 µM 21.7% | [2]; [7] 3% | [2]; [8] 19% | [2]; at 50.0 µM 35% | [3]; [7] -3% | [3]; [8] 5% | [3]; at 50.0 µM -22.6% | [4]; [7] 4% | [4]; [8] 3% | [4]; at 50.0 µM 20.4% | [5]; [7] 7% | [5]; [8] 29% | [5]; at 50.0 µM 24.4% | [6]; [7] 3% | [6]; [8] 20% | [6]; at 50.0 µM 30.7%

Cn1c(=O)ccc2cc(C(=O)c3ccccc3)ccc21
inactive: [1]; [7] 7% | [1]; [8] 22% | [1]; at 50.0 µM 30.2% | [2]; [7] -9% | [2]; [8] 7% | [2]; at 50.0 µM 6.95% | [3]; [7] -9% | [3]; [8] -5% | [3]; at 50.0 µM 14.4% | [4]; [7] 39% | [4]; [8] 51% | [4]; at 50.0 µM 35.4% | [5]; [7] -7% | [5]; [8] 46% | [5]; at 50.0 µM 16.8% | [6]; [7] 9% | [6]; [8] 45% | [6]; at 50.0 µM 65.7%

CCN(CC)CCNC(=O)c1ccc2c(c1O)C(=O)c1ccccc1C2=O
active: [6]; at 50.0 µM 70%
inactive: [1]; [7] 6% | [1]; [8] 54% | [1]; at 50.0 µM 57.3% | [2]; [7] 27% | [2]; [8] 24% | [2]; at 50.0 µM 36% | [3]; [7] 1% | [3]; [8] 40% | [3]; at 50.0 µM 60.5% | [4]; [7] -10% | [4]; [8] 23% | [4]; at 50.0 µM 3.55% | [5]; [7] -3% | [5]; [8] 43% | [5]; at 50.0 µM 33% | [6]; [7] 9% | [6]; [8] 44%

COc1cc2c[n+](C)c3c4ccccc4ccc3c2cc1OC (tested in a mixture with another compound)
active: [1]; [8] 87% | [3]; [8] 90% | [5]; [8] 81% | [6]; [8] 77%
inactive: [1]; [7] 27% | [1]; at 50.0 µM 38% | [2]; [7] 24% | [2]; [8] 54% | [2]; at 50.0 µM 8.85% | [3]; [7] 24% | [3]; at 50.0 µM 7.1% | [4]; [7] 21% | [4]; [8] 69% | [4]; at 50.0 µM 9.7% | [5]; [7] 27% | [5]; at 50.0 µM 17.9% | [6]; [7] 35% | [6]; at 50.0 µM -18.6%

O=C(CCN1CCN(c2cccc(Cl)c2)CC1)N1CCc2c([nH]c3ccccc23)C1c1cccnc1 (stereo not given)
inactive: [1]; [7] 17% | [1]; [8] 17% | [2]; [7] 10% | [2]; [8] 10% | [3]; [7] 8% | [3]; [8] 8% | [4]; [7] 9% | [4]; [8] 9% | [5]; [7] 8% | [5]; [8] 8% | [6]; [7] 23% | [6]; [8] 23%
active: [1]; at 50.0 µM 90.4% | [2]; at 50.0 µM 92% | [3]; at 50.0 µM 90.4% | [4]; at 50.0 µM 92% | [5]; at 50.0 µM 91.3% | [6]; at 50.0 µM 89.7%

O=C(c1ccccc1)c1cccc2ccccc12
active: [6]; at 50.0 µM 88.2%
inactive: [1]; [7] 5% | [1]; [8] 29% | [1]; at 50.0 µM 56.2% | [2]; [7] -5% | [2]; [8] -2% | [2]; at 50.0 µM 43% | [3]; [7] -2% | [3]; [8] 30% | [3]; at 50.0 µM 52.2% | [4]; [7] -2% | [4]; [8] -24% | [4]; at 50.0 µM -14.3% | [5]; [7] 16% | [5]; [8] 27% | [5]; at 50.0 µM 49.7% | [6]; [7] -1% | [6]; [8] 14%

O=C(OC1C2CCC2C2CC21)c1cc([N+](=O)[O-])cc([N+](=O)[O-])c1 (stereo not given)
active: [1]; [8] 97% | [2]; [8] 99% | [2]; at 50.0 µM 98.1% | [3]; [8] 99% | [4]; [8] 98% | [4]; at 50.0 µM 97.8% | [5]; [8] 98% | [6]; [8] 99%
inactive: [1]; [7] -9% | [1]; at 50.0 µM 10.9% | [2]; [7] 4% | [3]; [7] 32% | [3]; at 50.0 µM 13% | [4]; [7] 3% | [5]; [7] 6% | [5]; at 50.0 µM 62.2% | [6]; [7] 42% | [6]; at 50.0 µM 58.9%

COc1ccc(S(=O)(=O)O)cc1-n1nc(C(=O)Nc2ccccc2)n[n+]1-c1cc(S(=O)(=O)[O-])ccc1OC
inactive: [1]; [7] 2% | [1]; [8] 9% | [1]; at 50.0 µM 19.1% | [2]; [7] 1% | [2]; [8] 3% | [2]; at 50.0 µM 39.8% | [3]; [7] 10% | [3]; [8] 4% | [3]; at 50.0 µM 22% | [4]; [7] 0% | [4]; [8] 2% | [4]; at 50.0 µM 0.4% | [5]; [7] -3% | [5]; [8] 2% | [5]; at 50.0 µM -10.6% | [6]; [7] 1% | [6]; [8] -61% | [6]; at 50.0 µM 63.9%
